The source of these data is PubChem BioAssay (NCI).

About 83,000 compounds went through this panel and 20% of them were active in at least one assay; those are over-represented in the sample as a whole.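 Negative percent growth values reflect cell death: -40 means 40% of the cells present at the start died, and -100 means all died.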 Unmarked numbers belong to inactive results. Calls of active or inactive are those of the source. The calls were made as follows: active = growth percent below 10; inactive = the rest.

Test systems include EKVX NSCLC; SN12C renal; UO-31 renal; ACHN renal; CAKI-1 renal; A498 renal; CCRF-CEM leukemia; MOLT-4 leukemia; TK-10 renal; SR leukemia.
What all share (experiment): NCI-60 one-dose screen, 48 h (100 = growth as untreated, 0 = no growth, -100 = all killed)
Common to all, as to conditions: 10 µM unless noted

For the compound `COc1cc([C@@H]2c3cc4c(cc3C(O[C@@H]3O[C@@H]5CO[C@@H](c6cccs6)OC5[C@H](O)[C@H]3O)C3COC(=O)[C@@H]32)OCO4)cc(OC)c1O` (stereo not given in full), the growth in the assay on EKVX NSCLC was 12.7%; with SN12C renal, -9.91% (active); in the assay with UO-31 renal, -72.2% (active); with ACHN renal, -54.3% (active); in the assay with CAKI-1 renal, -10.3% (active); with A498 renal, -73.2% (active). The growth in the assay with CCRF-CEM leukemia is -1.14% (active); in the assay with MOLT-4 leukemia it was 3.06% (active).
Turning to `COc1ccc2nc3cc(Cl)ccc3c(Nc3cc(C(C)C)c(O)cc3C)c2c1`, the growth in the assay on EKVX NSCLC was 25%; with SN12C renal, 54.9%; in the assay on UO-31 renal, -6.15% (active); in the assay with TK-10 renal it was 15.7%; in the assay with ACHN renal, 61.6%; in the assay with A498 renal, 60.2%. The growth is -25.9% (active) in the assay with CCRF-CEM leukemia, 18% in the assay on MOLT-4 leukemia and 16.9% in the assay on SR leukemia.
`CCc1ccc(CCN2C(=O)c3ccccc3C2=O)nc1`: the growth in the assay on EKVX NSCLC is 91%; with SN12C renal it was 103%; with UO-31 renal, 137%; with TK-10 renal, 126%; with ACHN renal, 105%; in the assay on A498 renal it was 120%. The growth in the assay on CCRF-CEM leukemia was 108%; with MOLT-4 leukemia, 109%; in the assay with SR leukemia it was 104%.
With `CN(CC(=O)Nc1nc2ccccc2[nH]1)S(=O)(=O)c1ccc(Cl)cc1`, the growth with EKVX NSCLC is 95.4%; in the assay with SN12C renal, 93.9%; in the assay on UO-31 renal, 28.8%; in the assay on ACHN renal, 83.5%; in the assay with CAKI-1 renal, 89.8%; in the assay on A498 renal, 91.7%. The growth with CCRF-CEM leukemia is 44.6%; with MOLT-4 leukemia, 58.5%; in the assay with SR leukemia it was 89.9%.
As to `CN(C)c1ccc2c(c1)/C(=N/O)c1ccccc1-2`, the growth with EKVX NSCLC was 67.7%; with SN12C renal, 95.4%; in the assay on UO-31 renal, 64.5%; with TK-10 renal, 123%; in the assay on ACHN renal, 87.5%; in the assay on CAKI-1 renal, 46.6%. Also, the growth is 81.2% in the assay with MOLT-4 leukemia and 47.1% in the assay with SR leukemia.
As for `N#CCNc1ccccc1N`, the growth is 89.6% in the assay on EKVX NSCLC; 104% in the assay with SN12C renal; 65.1% in the assay on UO-31 renal; 104% in the assay on TK-10 renal; 85.1% in the assay on MOLT-4 leukemia; 116% in the assay on SR leukemia.
For the compound `CC/C(=C\c1ccc(N(C)C)cc1)c1nc2ccccc2c(=O)[nH]1`, the growth is 93% in the assay with EKVX NSCLC; 106% in the assay with SN12C renal; 108% in the assay with UO-31 renal; 51.1% in the assay on TK-10 renal; 93.4% with ACHN renal; 118% with A498 renal. The results for the growth in the assay with CCRF-CEM leukemia, in the assay on MOLT-4 leukemia and in the assay with SR leukemia were 110%, 140% and 77.4%, respectively.
Consider `C=C(C)[C@H]1CC/C(C)=C/CC[C@]2(C)O[C@H]2CC/C(C=O)=C\C1O` (stereo not given in full), for which the growth was 103% in the assay with EKVX NSCLC; 101% in the assay with SN12C renal; 58.1% with UO-31 renal; 106% in the assay with TK-10 renal; 99% with ACHN renal; 143% in the assay on A498 renal. Moreover, the growth was 137% in the assay with CCRF-CEM leukemia, 142% in the assay on MOLT-4 leukemia and 120% with SR leukemia.
On to `[O-]/[N+](=C\C=C\c1ccccc1)c1ccccc1`, for which the growth is 100% with EKVX NSCLC; 106% with SN12C renal; 97.4% in the assay with UO-31 renal; 108% in the assay on ACHN renal; 103% in the assay on CAKI-1 renal; 96.9% with A498 renal. Also, the growth in the assay with CCRF-CEM leukemia was 88%; in the assay on MOLT-4 leukemia, 85.1%; in the assay with SR leukemia it was 73%.
In the case of `Cc1nc(N)[nH]c(=O)c1C`, the growth with EKVX NSCLC is 100%; in the assay on SN12C renal it was 87.4%; in the assay on UO-31 renal, 107%; with TK-10 renal, 137%; in the assay with ACHN renal, 111%; in the assay on A498 renal, 216%. Moreover, the growth in the assay on CCRF-CEM leukemia was 94.7%; in the assay with MOLT-4 leukemia it was 150%; in the assay with SR leukemia, 92.2%.
Take `O=C(C(=O)N1CCOCC1)c1ccc(OC2OC(CO)C(O)C(O)C2O)cc1` (stereo not given): the growth with EKVX NSCLC was 104%; with SN12C renal it was 106%; in the assay with UO-31 renal, 102%; with ACHN renal it was 97.9%; in the assay on CAKI-1 renal, 98.5%; in the assay with A498 renal, 104%. In addition, the growth in the assay with CCRF-CEM leukemia is 107%; with MOLT-4 leukemia, 90.3%; in the assay with SR leukemia, 102%.
For the compound `CC1=CC(=O)C(C(C)=Nc2ccccc2Cl)C(=O)O1` (stereo not given), the growth with EKVX NSCLC is 103%; in the assay on SN12C renal it was 105%; with UO-31 renal, 95.8%; with TK-10 renal it was 126%; in the assay with ACHN renal, 98.1%; in the assay on A498 renal, 85.7%. Further, the growth is 89.2% with CCRF-CEM leukemia, 101% in the assay on MOLT-4 leukemia and 118% with SR leukemia.
For `Cc1c(C(N)=O)sc2nc(SCC(=O)Nc3ccc(Cl)cc3)n(-c3ccccc3)c(=O)c12`, the growth was 98.4% in the assay on EKVX NSCLC; 95.2% in the assay on SN12C renal; 121% in the assay with UO-31 renal; 52.8% in the assay on TK-10 renal; 106% in the assay with ACHN renal; 192% in the assay with A498 renal. Also, the results for the growth in the assay with MOLT-4 leukemia and in the assay on SR leukemia were 156% and 106%, respectively.
In the case of `Nc1nc(N)c([N+](=O)[O-])c(=O)[nH]1`, the growth in the assay with EKVX NSCLC is 121%; with SN12C renal, 105%; in the assay with UO-31 renal, 80.8%; in the assay on ACHN renal, 98.7%; in the assay on CAKI-1 renal it was 104%; in the assay on A498 renal it was 97.9%. Also, the growth in the assay on CCRF-CEM leukemia is 93.1%; in the assay on MOLT-4 leukemia it was 111%; in the assay with SR leukemia it was 106%.
